In PubChem BioAssay AID1159580 (chemical genetic matrix, 2015):
Values joined by “and” are separate entries in the source; they are usually repeats but may differ in a detail not shown here. Equal values may be shown once. Hit rate of the full screen: of about 5,500 compounds, about 2,000 (36%) were called active. Not shown: some 18% with an inconclusive outcome. Cut-off read from the data, not from the text of the source: active = normalized growth mostly below about 0.91 (no sharp cut-off); inconclusive = no clear call, values can overlap the other calls; inactive = mostly above about 0.92. The list shows a part of the results.

Assay: chemical genetic growth profiling, strain panel (AID 1159580);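 note: tested at 20 µM; growth read once vehicle control cultures reached saturation at 30 °C; 1 = growth at the plate median or of vehicle wells; lower values mean less growth of the strain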
Conditions: S. cerevisiae deletion strains, growth OD

Measured: normalized growth

CC(C)CCCC(C)[C@H]1CCC2C3CC=C4CC(=O)CC[C@]4(C)C3CC[C@@]21C (stereo not given in full)
active: locus YLR262C, strain YPT6 (second series), hits give low values 0.855 | locus YLR418C, strain cdc73, hits give low values 0.753 | locus YNL307C, strain MCK1, hits give low values 0.842
inactive: locus YAL021C, strain ccr4, hits give low values 0.976 | locus YAL026C, strain drs2, hits give low values 0.985 | locus YAL030W, strain snc1, hits give low values 0.989 | locus YBL061C, strain skt5, hits give low values 1 | locus YBR009C, strain hhf1, hits give low values 1.04 | locus YBR021W, strain FUR4, hits give low values 0.962 | locus YBR023C, strain chs3, hits give low values 0.988 | locus YBR171W, strain sec66, hits give low values 0.992 | locus YBR229C, strain ROT2, hits give low values 0.961 | locus YBR231C, strain swc5, hits give low values 1.01 | locus YBR279W, strain paf1, hits give low values 1 | locus YCL011C, strain gbp2, hits give low values 0.986 | locus YCL016C, strain dcc1, hits give low values 1 | locus YCL029C, strain bik1, hits give low values 0.999 | locus YCL061C, strain MRC1, hits give low values 0.99 | locus YCL069W, strain vba3, hits give low values 0.994 | locus YCR088W, strain abp1, hits give low values 0.99 | locus YDL005C, strain med2, hits give low values 0.99 | locus YDL035C, strain GPR1, hits give low values 0.953 | locus YDL040C, strain nat1, hits give low values 0.975 | locus YDL074C, strain BRE1, hits give low values 0.937 | locus YDL101C, strain DUN1, hits give low values 0.971 | locus YDL185W, strain tfp1, hits give low values 0.982 | locus YDL192W, strain arf1, hits give low values 0.932 | locus YDR001C, strain nth1, hits give low values 0.99 | locus YDR069C, strain doa4, hits give low values 1 | locus YDR101C, strain arx1, hits give low values 1.03 | locus YDR137W, strain rgp1, hits give low values 0.895 | locus YDR150W, strain NUM1, hits give low values 0.978 | locus YDR159W, strain sac3, hits give low values 0.999 | locus YDR162C, strain NBP2, hits give low values 0.939 | locus YDR195W, strain ref2 1.03 | locus YDR297W, strain sur2, hits give low values 0.994 | locus YDR318W, strain mcm21, hits give low values 0.922 | locus YDR334W, strain swr1, hits give low values 0.968 | locus YDR335W, strain msn5, hits give low values 0.984 | locus YDR388W, hits give low values 0.964 | locus YDR392W, strain spt3, hits give low values 0.932 | locus YDR502C, strain sam2, hits give low values 0.947 | locus YEL003W, strain gim4, hits give low values 0.987 | locus YEL037C, strain rad23, hits give low values 0.986 | locus YEL061C, strain CIN8 (second series), hits give low values 0.991 | locus YEL061C, strain CIN8, hits give low values 0.988 | locus YER015W, strain faa2, hits give low values 0.992 | locus YER016W, strain bim1, hits give low values 0.987 | locus YER110C, hits give low values 0.98 | locus YER111C, strain swi4, hits give low values 0.997 | locus YER155C, strain BEM2 (second series), hits give low values 1.01 | locus YER155C, strain BEM2, hits give low values 1.01 | locus YER167W, strain BCK2, hits give low values 0.993 | locus YFR010W, strain ubp6, hits give low values 0.991 | locus YGL078C, strain dbp3, hits give low values 0.98 | locus YGL086W, strain mad1, hits give low values 0.997 | locus YGL167C, strain pmr1, hits give low values 0.996 | locus YGL173C, strain kem1, hits give low values 0.995 | locus YGL227W, strain vid30, hits give low values 0.995 | locus YGL240W, strain doc1, hits give low values 1.04 | locus YGL248W, strain PDE1, hits give low values 0.922 | locus YGL253W, strain hxk2, hits give low values 0.976 | locus YGR135W, strain pre9, hits give low values 0.942 | locus YGR252W, strain gcn5, hits give low values 0.839 | locus YHR013C, strain ard1, hits give low values 0.989 | locus YHR027C, strain rpn1, hits give low values 0.987 | locus YHR030C, strain SLT2, hits give low values 1 and 1.02 | locus YHR079C, strain IRE1 (second series), hits give low values 0.992 | locus YHR079C, strain IRE1, hits give low values 0.997 | locus YHR094C, strain hxt1, hits give low values 0.986 | locus YHR129C, strain ARP1, hits give low values 0.974 | locus YHR142W, strain chs7, hits give low values 0.903 | locus YHR200W, strain rpn10, hits give low values 0.958 | locus YIL066C, strain RNR3, hits give low values 0.952 | locus YIL073C, strain SPO22, hits give low values 0.936 | locus YIL125W, strain kgd1, hits give low values 0.987 | locus YIR030C, strain dcg1, hits give low values 0.979 | locus YJL092W, strain hpr5, hits give low values 0.978 | locus YJL095W, strain BCK1 (second series), hits give low values 0.989 | locus YJL095W, strain BCK1, hits give low values 0.83 and 1 | locus YJL115W, strain asf1, hits give low values 0.974 | locus YJL129C, strain trk1, hits give low values 0.935 | locus YJL134W, strain LCB3, hits give low values 0.982 | locus YJL154C, strain vps35, hits give low values 0.993 | locus YJL164C, strain tpk1, hits give low values 0.95 | locus YJL166W, strain qcr8, hits give low values 0.986 | locus YJL168C, strain set2, hits give low values 0.996 | locus YJL187C, strain SWE1 (second series), hits give low values 0.968 | locus YJL187C, strain SWE1, hits give low values 1 | locus YJR043C, strain POL32, hits give low values 0.958 | locus YJR066W, strain TOR1, hits give low values 0.928 | locus YJR075W, strain HOC1, hits give low values 0.968 | locus YKL009W, strain mrt4, hits give low values 0.943 | locus YKL068W, hits give low values 0.993 | locus YKL085W, strain MDH1 (second series), hits give low values 0.99 | locus YKL085W, strain MDH1, hits give low values 0.99 | locus YKL160W, strain elf1, hits give low values 0.965 | locus YKL190W, strain CNB1, hits give low values 0.984 | locus YKR001C, strain vps1, hits give low values 0.914 | locus YKR026C, strain gcn3, hits give low values 0.993 | locus YKR091W, strain srl3, hits give low values 0.994 | locus YLL001W, strain dnm1, hits give low values 0.988 | locus YLL026W, hits give low values 0.988 | locus YLL041C, strain sdh2, hits give low values 0.981 | locus YLR027C, strain aat2, hits give low values 0.981 | locus YLR039C, strain RIC1, hits give low values 0.696 | locus YLR058C, strain SHM2, hits give low values 0.967 | locus YLR102C, strain apc9, hits give low values 0.989 | locus YLR113W, strain HOG1, hits give low values 0.91 | locus YLR221C, strain rsa3, hits give low values 0.949 | locus YLR258W, strain gsy2, hits give low values 1.01 | locus YLR262C, strain YPT6, hits give low values 0.66 | locus YLR268W, strain sec22, hits give low values 0.974 | locus YLR320W, strain mms22, hits give low values 0.999 | locus YLR330W, strain CHS5, hits give low values 0.985 | locus YLR342W, strain FKS1 (second series), hits give low values 0.946 | locus YLR342W, strain FKS1, hits give low values 1.01 | locus YLR357W, strain rsc2, hits give low values 1.02 | locus YLR370C, strain arc18, hits give low values 0.99 | locus YLR371W, strain rom2, hits give low values 0.989 | locus YLR384C, strain iki3, hits give low values 0.995 | locus YML016C, strain PPZ1, hits give low values 0.996 | locus YML032C, strain rad52, hits give low values 0.91 | locus YML120C, strain ndi1, hits give low values 0.949 | locus YML124C, strain tub3, hits give low values 0.995 | locus YMR058W, strain fet3, hits give low values 0.981 | locus YMR078C, strain ctf18, hits give low values 0.981 | locus YMR125W, strain sto1, hits give low values 0.985 | locus YMR129W, hits give low values 1 | locus YMR205C, strain PFK2, hits give low values 1.03 | locus YMR223W, strain ubp8, hits give low values 0.925 | locus YMR231W, strain pep5, hits give low values 1 | locus YMR307W, strain GAS1, hits give low values 0.875 | locus YNL067W, strain RPL9B, hits give low values 0.987 | locus YNL071W, strain lat1, hits give low values 0.978 | locus YNL183C, strain NPR1, hits give low values 0.937 | locus YNL209W, strain ssb2, hits give low values 1 | locus YNL233W, strain BNI4, hits give low values 0.932 | locus YNL248C, strain rpa49, hits give low values 0.93 | locus YNL250W, strain rad50, hits give low values 0.965 | locus YNL271C, strain bni1, hits give low values 0.977 | locus YNL298W, strain CLA4, hits give low values 0.979 | locus YNL322C, strain KRE1 (second series), hits give low values 0.99 | locus YNL322C, strain KRE1, hits give low values 0.991 | locus YNR049C, strain mso1, hits give low values 0.986 | locus YNR052C, strain pop2, hits give low values 0.98 | locus YOL006C, strain TOP1, hits give low values 1.01 | locus YOL012C, strain htz1 1.02 | locus YOL147C, strain pex11, hits give low values 0.989 | locus YOR001W, strain rrp6, hits give low values 0.933 | locus YOR061W, strain CKA2, hits give low values 0.954 | locus YOR069W, strain VPS5, hits give low values 0.988 | locus YOR070C, strain gyp1, hits give low values 0.978 | locus YOR080W, strain dia2, hits give low values 0.996 | locus YOR083W, strain WHI5, hits give low values 0.944 | locus YOR106W, strain vam3, hits give low values 0.965 | locus YOR136W, strain idh2, hits give low values 0.993 | locus YOR144C, strain elg1, hits give low values 0.993 | locus YOR184W, strain ser1, hits give low values 0.945 | locus YOR231W, strain MKK1, hits give low values 0.965 | locus YOR265W, strain rbl2, hits give low values 0.986 | locus YOR270C, strain vph1, hits give low values 0.922 | locus YOR290C, strain snf2, hits give low values 0.959 | locus YOR316C, strain cot1, hits give low values 0.988 | locus YPL051W, strain arl3, hits give low values 0.956 | locus YPL078C, strain atp4, hits give low values 0.951 | locus YPL106C, strain sse1, hits give low values 1.03 | locus YPL240C, strain hsp82, hits give low values 0.989 | locus YPL241C, strain CIN2, hits give low values 0.995 | locus YPL256C, strain CLN2, hits give low values 1.01 | locus YPR119W, strain clb2, hits give low values 1 | locus YPR141C, strain kar3, hits give low values 0.988 | locus YPR163C, strain tif3, hits give low values 0.977 | locus YPR167C, strain met16, hits give low values 0.96 | strain wtn01, hits give low values 1.02
